Results as given in PubChem BioAssay AID1159580 (chemical genetic matrix, 2015).
Where “and” joins values, the source holds several entries; their conditions need not be identical. Equal values may be shown once. In all, about 5,500 compounds went through this assay and about 2,000 (36%) were called active. Not shown: some 18% with an inconclusive outcome. Cut-off read from the data, not from the text of the source: active = normalized growth mostly below about 0.91 (no sharp cut-off); inconclusive = no clear call, values can overlap the other calls; inactive = mostly above about 0.92. This is one part of the list.

Assay: chemical genetic growth profiling, strain panel (AID 1159580);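 note: tested at 20 µM; growth read once vehicle control cultures reached saturation at 30 °C; 1 = growth at the plate median or of vehicle wells; lower values mean less growth of the strain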
Details: growth OD

Measured: normalized growth

Cc1ccc(S(=O)(=O)NC(=O)NN2CCCCCC2)cc1
inactive: S. cerevisiae deletion strains, locus YJR075W, strain HOC1, stronger effect = lower value 1.03 | S. cerevisiae deletion strains, locus YKL009W, strain mrt4, stronger effect = lower value 1.03 | S. cerevisiae deletion strains, locus YKL068W, stronger effect = lower value 0.988 | S. cerevisiae deletion strains, locus YKL085W, strain MDH1 (second series), stronger effect = lower value 0.977 | S. cerevisiae deletion strains, locus YKL085W, strain MDH1, stronger effect = lower value 0.977 | S. cerevisiae deletion strains, locus YKL160W, strain elf1, stronger effect = lower value 0.957 | S. cerevisiae deletion strains, locus YKL190W, strain CNB1, stronger effect = lower value 1 | S. cerevisiae deletion strains, locus YKR001C, strain vps1, stronger effect = lower value 0.981 | S. cerevisiae deletion strains, locus YKR026C, strain gcn3, stronger effect = lower value 0.992 | S. cerevisiae deletion strains, locus YKR091W, strain srl3, stronger effect = lower value 0.983 | S. cerevisiae deletion strains, locus YLL001W, strain dnm1, stronger effect = lower value 0.982 | S. cerevisiae deletion strains, locus YLL026W, stronger effect = lower value 0.995 | S. cerevisiae deletion strains, locus YLL041C, strain sdh2, stronger effect = lower value 0.99 | S. cerevisiae deletion strains, locus YLR027C, strain aat2, stronger effect = lower value 0.99 | S. cerevisiae deletion strains, locus YLR039C, strain RIC1, stronger effect = lower value 0.954 | S. cerevisiae deletion strains, locus YLR058C, strain SHM2, stronger effect = lower value 0.992 | S. cerevisiae deletion strains, locus YLR102C, strain apc9, stronger effect = lower value 0.985 | S. cerevisiae deletion strains, locus YLR113W, strain HOG1, stronger effect = lower value 1.03 | S. cerevisiae deletion strains, locus YLR221C, strain rsa3, stronger effect = lower value 1.02 | S. cerevisiae deletion strains, locus YLR258W, strain gsy2, stronger effect = lower value 0.98 | S. cerevisiae deletion strains, locus YLR262C, strain YPT6 (second series), stronger effect = lower value 0.961 | S. cerevisiae deletion strains, locus YLR262C, strain YPT6, stronger effect = lower value 0.962 | S. cerevisiae deletion strains, locus YLR268W, strain sec22, stronger effect = lower value 0.983 | S. cerevisiae deletion strains, locus YLR320W, strain mms22, stronger effect = lower value 0.996 | S. cerevisiae deletion strains, locus YLR330W, strain CHS5, stronger effect = lower value 0.994 | S. cerevisiae deletion strains, locus YLR342W, strain FKS1 (second series), stronger effect = lower value 0.941 | S. cerevisiae deletion strains, locus YLR342W, strain FKS1, stronger effect = lower value 0.987 | S. cerevisiae deletion strains, locus YLR357W, strain rsc2, stronger effect = lower value 0.928 | S. cerevisiae deletion strains, locus YLR370C, strain arc18, stronger effect = lower value 0.968 | S. cerevisiae deletion strains, locus YLR371W, strain rom2, stronger effect = lower value 0.977 | S. cerevisiae deletion strains, locus YLR384C, strain iki3, stronger effect = lower value 0.992 | S. cerevisiae deletion strains, locus YLR418C, strain cdc73, stronger effect = lower value 0.989 | S. cerevisiae deletion strains, locus YML016C, strain PPZ1, stronger effect = lower value 0.991 | S. cerevisiae deletion strains, locus YML032C, strain rad52, stronger effect = lower value 0.992 | S. cerevisiae deletion strains, locus YML120C, strain ndi1, stronger effect = lower value 1 | S. cerevisiae deletion strains, locus YML124C, strain tub3, stronger effect = lower value 0.988 | S. cerevisiae deletion strains, locus YMR058W, strain fet3, stronger effect = lower value 0.994 | S. cerevisiae deletion strains, locus YMR078C, strain ctf18, stronger effect = lower value 0.968 | S. cerevisiae deletion strains, locus YMR125W, strain sto1, stronger effect = lower value 0.988 | S. cerevisiae deletion strains, locus YMR129W, stronger effect = lower value 0.987 | S. cerevisiae deletion strains, locus YMR205C, strain PFK2, stronger effect = lower value 1.01 | S. cerevisiae deletion strains, locus YMR223W, strain ubp8, stronger effect = lower value 0.97 | S. cerevisiae deletion strains, locus YMR231W, strain pep5, stronger effect = lower value 0.986 | S. cerevisiae deletion strains, locus YMR263W, strain SAP30, stronger effect = lower value 0.998 | S. cerevisiae deletion strains, locus YMR307W, strain GAS1, stronger effect = lower value 0.956 and 1 | S. cerevisiae deletion strains, locus YNL067W, strain RPL9B, stronger effect = lower value 1.02 | S. cerevisiae deletion strains, locus YNL071W, strain lat1, stronger effect = lower value 0.99 | S. cerevisiae deletion strains, locus YNL128W, strain TEP1, stronger effect = lower value 0.988 | S. cerevisiae deletion strains, locus YNL153C, strain GIM3, stronger effect = lower value 1.05 and 1 | S. cerevisiae deletion strains, locus YNL175C, strain NOP13, stronger effect = lower value 0.991 | S. cerevisiae deletion strains, locus YNL183C, strain NPR1, stronger effect = lower value 0.946 | S. cerevisiae deletion strains, locus YNL197C, strain WHI3, stronger effect = lower value 0.974 | S. cerevisiae deletion strains, locus YNL209W, strain ssb2, stronger effect = lower value 0.968 | S. cerevisiae deletion strains, locus YNL224C, strain SQS1, stronger effect = lower value 1 | S. cerevisiae deletion strains, locus YNL233W, strain BNI4, stronger effect = lower value 1.04 | S. cerevisiae deletion strains, locus YNL248C, strain rpa49, stronger effect = lower value 0.961 | S. cerevisiae deletion strains, locus YNL250W, strain rad50, stronger effect = lower value 0.949 | S. cerevisiae deletion strains, locus YNL271C, strain bni1, stronger effect = lower value 0.983 | S. cerevisiae deletion strains, locus YNL298W, strain CLA4, stronger effect = lower value 0.965 | S. cerevisiae deletion strains, locus YNL307C, strain MCK1, stronger effect = lower value 0.983 | S. cerevisiae deletion strains, locus YNL322C, strain KRE1 (second series), stronger effect = lower value 0.965 | S. cerevisiae deletion strains, locus YNL322C, strain KRE1, stronger effect = lower value 1 | S. cerevisiae deletion strains, locus YNR049C, strain mso1, stronger effect = lower value 0.967 | S. cerevisiae deletion strains, locus YNR052C, strain pop2, stronger effect = lower value 0.974 | S. cerevisiae deletion strains, locus YOL006C, strain TOP1, stronger effect = lower value 1.02 | S. cerevisiae deletion strains, locus YOL012C, strain htz1 1.06 | S. cerevisiae deletion strains, locus YOL147C, strain pex11, stronger effect = lower value 0.975 | S. cerevisiae deletion strains, locus YOR001W, strain rrp6, stronger effect = lower value 1.03 | S. cerevisiae deletion strains, locus YOR061W, strain CKA2, stronger effect = lower value 0.994 | S. cerevisiae deletion strains, locus YOR069W, strain VPS5, stronger effect = lower value 0.994 | S. cerevisiae deletion strains, locus YOR070C, strain gyp1, stronger effect = lower value 0.979 | S. cerevisiae deletion strains, locus YOR080W, strain dia2, stronger effect = lower value 0.979 | S. cerevisiae deletion strains, locus YOR083W, strain WHI5 (second series), stronger effect = lower value 0.971 | S. cerevisiae deletion strains, locus YOR083W, strain WHI5, stronger effect = lower value 0.927 | S. cerevisiae deletion strains, locus YOR106W, strain vam3, stronger effect = lower value 0.984 | S. cerevisiae deletion strains, locus YOR136W, strain idh2, stronger effect = lower value 0.984 | S. cerevisiae deletion strains, locus YOR144C, strain elg1, stronger effect = lower value 0.974 | S. cerevisiae deletion strains, locus YOR184W, strain ser1, stronger effect = lower value 1 | S. cerevisiae deletion strains, locus YOR231W, strain MKK1, stronger effect = lower value 1 | S. cerevisiae deletion strains, locus YOR265W, strain rbl2, stronger effect = lower value 1 | S. cerevisiae deletion strains, locus YOR270C, strain vph1, stronger effect = lower value 1.02 | S. cerevisiae deletion strains, locus YOR290C, strain snf2, stronger effect = lower value 0.957 | S. cerevisiae deletion strains, locus YOR316C, strain cot1, stronger effect = lower value 0.992 | S. cerevisiae deletion strains, locus YPL051W, strain arl3, stronger effect = lower value 0.969 | S. cerevisiae deletion strains, locus YPL078C, strain atp4, stronger effect = lower value 0.98 | S. cerevisiae deletion strains, locus YPL106C, strain sse1, stronger effect = lower value 0.957 | S. cerevisiae deletion strains, locus YPL240C, strain hsp82, stronger effect = lower value 0.988 | S. cerevisiae deletion strains, locus YPL241C, strain CIN2, stronger effect = lower value 0.999 | S. cerevisiae deletion strains, locus YPL256C, strain CLN2, stronger effect = lower value 1.01 | S. cerevisiae deletion strains, locus YPR119W, strain clb2, stronger effect = lower value 0.983 | S. cerevisiae deletion strains, locus YPR141C, strain kar3, stronger effect = lower value 0.976 | S. cerevisiae deletion strains, locus YPR163C, strain tif3, stronger effect = lower value 0.982 | S. cerevisiae deletion strains, locus YPR167C, strain met16, stronger effect = lower value 0.991 | S. cerevisiae deletion strains, strain wtn01, stronger effect = lower value 1.01 | S. cerevisiae strains, strain wild type, stronger effect = lower value 1
